Measurements published in the supplement of paper PMC11732987, “Enantioselective OTUD7B fragment discovery through chemoproteomics screening and high-throughput optimisation” (Communications Chemistry, 2025).

How the values were obtained:
Test in all cases: log2 ratio of Biotin-Ahx-Ub-VS probe labelling (fragment/DMSO); higher = less target engagement (more negative = stronger competition), active = hit call of the paper (q ≤ 0.05, log2 ratio ≤ -1)
Conditions in all cases: compound concentration: 200 uM; treatment time: 3 h
USP34 = USP34 (UniProt Q70CQ2)
Chain of USP34 (Q70CQ2 whole entry, the tested form may be a part): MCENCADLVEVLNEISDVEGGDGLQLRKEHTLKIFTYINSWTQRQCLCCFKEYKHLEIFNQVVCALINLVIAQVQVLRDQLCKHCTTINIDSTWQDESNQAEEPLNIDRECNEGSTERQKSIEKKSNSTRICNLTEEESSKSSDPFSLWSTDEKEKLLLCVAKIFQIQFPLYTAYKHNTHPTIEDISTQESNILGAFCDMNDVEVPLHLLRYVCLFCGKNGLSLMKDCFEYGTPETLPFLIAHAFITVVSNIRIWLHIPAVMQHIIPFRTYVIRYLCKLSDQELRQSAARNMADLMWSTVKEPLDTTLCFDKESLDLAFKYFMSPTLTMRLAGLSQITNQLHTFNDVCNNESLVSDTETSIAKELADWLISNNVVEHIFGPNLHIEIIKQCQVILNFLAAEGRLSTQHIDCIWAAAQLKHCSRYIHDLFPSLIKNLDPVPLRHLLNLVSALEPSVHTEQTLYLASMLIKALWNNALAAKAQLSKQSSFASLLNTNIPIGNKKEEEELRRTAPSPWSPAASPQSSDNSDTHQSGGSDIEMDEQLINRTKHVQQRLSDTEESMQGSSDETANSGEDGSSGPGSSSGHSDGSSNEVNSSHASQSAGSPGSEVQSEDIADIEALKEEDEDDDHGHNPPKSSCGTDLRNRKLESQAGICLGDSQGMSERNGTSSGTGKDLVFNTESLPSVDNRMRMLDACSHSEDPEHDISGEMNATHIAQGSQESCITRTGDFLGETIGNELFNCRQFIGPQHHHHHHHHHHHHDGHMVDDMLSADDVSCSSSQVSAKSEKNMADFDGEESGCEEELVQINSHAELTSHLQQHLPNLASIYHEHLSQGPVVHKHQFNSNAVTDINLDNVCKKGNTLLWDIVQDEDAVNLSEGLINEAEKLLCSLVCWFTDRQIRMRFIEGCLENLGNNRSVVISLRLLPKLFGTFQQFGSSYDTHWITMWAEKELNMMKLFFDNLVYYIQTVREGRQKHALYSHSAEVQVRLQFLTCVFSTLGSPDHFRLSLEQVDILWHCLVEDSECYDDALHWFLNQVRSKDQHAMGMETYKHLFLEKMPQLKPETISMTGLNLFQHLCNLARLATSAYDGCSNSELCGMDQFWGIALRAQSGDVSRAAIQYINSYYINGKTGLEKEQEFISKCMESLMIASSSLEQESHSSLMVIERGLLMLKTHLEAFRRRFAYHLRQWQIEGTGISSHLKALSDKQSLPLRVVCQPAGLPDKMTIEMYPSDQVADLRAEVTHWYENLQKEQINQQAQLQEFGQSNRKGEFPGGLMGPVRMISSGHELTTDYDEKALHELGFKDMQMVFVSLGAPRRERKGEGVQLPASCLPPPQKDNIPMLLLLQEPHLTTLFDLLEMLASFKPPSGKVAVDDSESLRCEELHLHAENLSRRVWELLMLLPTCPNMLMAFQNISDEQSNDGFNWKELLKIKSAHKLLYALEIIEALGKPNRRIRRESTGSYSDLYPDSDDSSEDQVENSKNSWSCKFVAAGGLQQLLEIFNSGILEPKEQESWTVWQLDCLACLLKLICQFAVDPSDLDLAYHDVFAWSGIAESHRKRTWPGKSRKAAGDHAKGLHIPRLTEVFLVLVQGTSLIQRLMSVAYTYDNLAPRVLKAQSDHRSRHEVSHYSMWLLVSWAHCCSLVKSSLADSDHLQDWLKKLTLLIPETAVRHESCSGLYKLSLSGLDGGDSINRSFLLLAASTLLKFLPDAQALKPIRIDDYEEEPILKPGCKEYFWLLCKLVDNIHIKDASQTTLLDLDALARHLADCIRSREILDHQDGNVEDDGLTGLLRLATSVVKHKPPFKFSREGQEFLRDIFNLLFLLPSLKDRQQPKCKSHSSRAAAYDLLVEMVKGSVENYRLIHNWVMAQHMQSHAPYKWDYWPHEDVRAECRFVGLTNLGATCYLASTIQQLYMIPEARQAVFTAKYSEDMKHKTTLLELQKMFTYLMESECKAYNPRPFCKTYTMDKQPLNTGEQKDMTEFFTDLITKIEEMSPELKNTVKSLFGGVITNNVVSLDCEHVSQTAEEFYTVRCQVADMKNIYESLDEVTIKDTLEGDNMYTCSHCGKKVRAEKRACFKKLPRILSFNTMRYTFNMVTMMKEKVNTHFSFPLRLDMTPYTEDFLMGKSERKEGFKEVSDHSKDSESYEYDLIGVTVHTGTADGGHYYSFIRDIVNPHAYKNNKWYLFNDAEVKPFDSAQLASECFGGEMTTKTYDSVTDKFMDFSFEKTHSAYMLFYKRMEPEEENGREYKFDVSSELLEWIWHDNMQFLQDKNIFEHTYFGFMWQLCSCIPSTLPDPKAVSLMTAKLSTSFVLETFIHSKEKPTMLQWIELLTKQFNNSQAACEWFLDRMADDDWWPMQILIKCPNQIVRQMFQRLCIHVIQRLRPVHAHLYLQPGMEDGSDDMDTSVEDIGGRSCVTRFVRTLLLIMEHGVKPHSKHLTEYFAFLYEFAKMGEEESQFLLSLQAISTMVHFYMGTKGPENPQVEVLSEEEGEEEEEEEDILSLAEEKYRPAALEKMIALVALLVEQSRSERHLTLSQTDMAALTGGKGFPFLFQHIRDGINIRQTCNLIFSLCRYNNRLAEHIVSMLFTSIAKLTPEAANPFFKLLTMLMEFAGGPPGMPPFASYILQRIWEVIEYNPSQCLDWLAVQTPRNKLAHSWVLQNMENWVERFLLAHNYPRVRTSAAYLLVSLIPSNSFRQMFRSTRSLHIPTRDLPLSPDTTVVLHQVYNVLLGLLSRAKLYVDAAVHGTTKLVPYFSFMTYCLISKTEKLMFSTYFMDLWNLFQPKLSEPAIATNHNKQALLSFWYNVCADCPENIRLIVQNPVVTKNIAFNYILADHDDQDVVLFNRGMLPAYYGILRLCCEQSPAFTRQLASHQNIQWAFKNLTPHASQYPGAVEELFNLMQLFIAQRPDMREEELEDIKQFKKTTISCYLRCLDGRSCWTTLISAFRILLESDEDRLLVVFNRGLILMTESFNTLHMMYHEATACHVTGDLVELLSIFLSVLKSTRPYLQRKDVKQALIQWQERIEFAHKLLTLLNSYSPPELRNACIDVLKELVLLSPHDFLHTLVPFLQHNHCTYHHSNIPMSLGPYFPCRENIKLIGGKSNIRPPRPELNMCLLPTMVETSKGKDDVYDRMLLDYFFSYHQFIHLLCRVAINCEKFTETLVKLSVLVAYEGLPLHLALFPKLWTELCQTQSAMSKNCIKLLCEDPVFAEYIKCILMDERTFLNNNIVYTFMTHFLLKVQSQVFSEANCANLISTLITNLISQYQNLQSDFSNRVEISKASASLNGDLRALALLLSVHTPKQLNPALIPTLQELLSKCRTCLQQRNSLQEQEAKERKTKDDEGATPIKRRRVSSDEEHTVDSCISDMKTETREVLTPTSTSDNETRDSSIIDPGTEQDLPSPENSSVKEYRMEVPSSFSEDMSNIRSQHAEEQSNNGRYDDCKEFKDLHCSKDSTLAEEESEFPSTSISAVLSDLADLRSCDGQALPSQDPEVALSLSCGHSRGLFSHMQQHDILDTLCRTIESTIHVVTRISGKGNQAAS
Summary of the method: (§1)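 Triplicate samples of HEK293T lysate, 495 µg each, received fragment at 200 µM or vehicle for 3 h, followed by Biotin-Ahx-Ub-VS (0.5 µM final) for 1 h. After NeutrAvidin enrichment of labelled DUBs and LysC/trypsin digestion, peptides were run by diaPASEF LC-MS/MS. The values are average log2 fragment/vehicle ratios from global-median-normalised Spectronaut label-free quantities, tested by unpaired t-test on proteins having ≥2 unique peptides.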

USP36 = target: T1, USP36 (UniProt Q9P275)
T1 sequence (whole entry): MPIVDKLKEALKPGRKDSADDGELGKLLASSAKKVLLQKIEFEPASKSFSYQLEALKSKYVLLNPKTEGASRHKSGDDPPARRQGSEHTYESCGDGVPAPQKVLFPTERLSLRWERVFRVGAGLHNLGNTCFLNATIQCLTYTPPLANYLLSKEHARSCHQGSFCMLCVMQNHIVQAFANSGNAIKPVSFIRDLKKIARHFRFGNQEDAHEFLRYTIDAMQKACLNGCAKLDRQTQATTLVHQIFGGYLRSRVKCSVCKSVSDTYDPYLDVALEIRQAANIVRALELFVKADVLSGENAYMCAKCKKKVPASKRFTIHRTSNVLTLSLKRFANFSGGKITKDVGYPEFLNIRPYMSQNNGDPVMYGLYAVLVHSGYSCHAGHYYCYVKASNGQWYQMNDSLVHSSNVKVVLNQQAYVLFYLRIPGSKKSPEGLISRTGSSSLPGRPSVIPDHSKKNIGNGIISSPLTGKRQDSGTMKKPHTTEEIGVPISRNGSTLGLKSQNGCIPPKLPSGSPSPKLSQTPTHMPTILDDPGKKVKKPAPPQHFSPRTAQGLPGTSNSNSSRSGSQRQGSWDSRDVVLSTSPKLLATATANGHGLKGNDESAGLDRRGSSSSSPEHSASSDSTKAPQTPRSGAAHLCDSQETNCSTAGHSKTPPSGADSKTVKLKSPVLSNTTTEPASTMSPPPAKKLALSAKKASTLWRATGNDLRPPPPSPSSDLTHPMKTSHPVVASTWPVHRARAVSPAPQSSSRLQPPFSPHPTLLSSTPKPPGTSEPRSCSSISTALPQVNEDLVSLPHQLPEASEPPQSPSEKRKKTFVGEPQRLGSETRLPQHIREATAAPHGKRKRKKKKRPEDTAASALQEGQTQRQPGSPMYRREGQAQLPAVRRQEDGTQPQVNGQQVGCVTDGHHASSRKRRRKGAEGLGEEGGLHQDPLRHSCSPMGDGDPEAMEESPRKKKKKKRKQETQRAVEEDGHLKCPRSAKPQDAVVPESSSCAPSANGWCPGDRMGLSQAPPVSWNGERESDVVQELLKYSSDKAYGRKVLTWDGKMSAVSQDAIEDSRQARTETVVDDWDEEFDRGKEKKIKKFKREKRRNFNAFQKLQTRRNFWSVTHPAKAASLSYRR
Summary of the method: as §1

USP38 = target: T2, USP38 (UniProt Q8NB14)
T2 sequence (whole entry): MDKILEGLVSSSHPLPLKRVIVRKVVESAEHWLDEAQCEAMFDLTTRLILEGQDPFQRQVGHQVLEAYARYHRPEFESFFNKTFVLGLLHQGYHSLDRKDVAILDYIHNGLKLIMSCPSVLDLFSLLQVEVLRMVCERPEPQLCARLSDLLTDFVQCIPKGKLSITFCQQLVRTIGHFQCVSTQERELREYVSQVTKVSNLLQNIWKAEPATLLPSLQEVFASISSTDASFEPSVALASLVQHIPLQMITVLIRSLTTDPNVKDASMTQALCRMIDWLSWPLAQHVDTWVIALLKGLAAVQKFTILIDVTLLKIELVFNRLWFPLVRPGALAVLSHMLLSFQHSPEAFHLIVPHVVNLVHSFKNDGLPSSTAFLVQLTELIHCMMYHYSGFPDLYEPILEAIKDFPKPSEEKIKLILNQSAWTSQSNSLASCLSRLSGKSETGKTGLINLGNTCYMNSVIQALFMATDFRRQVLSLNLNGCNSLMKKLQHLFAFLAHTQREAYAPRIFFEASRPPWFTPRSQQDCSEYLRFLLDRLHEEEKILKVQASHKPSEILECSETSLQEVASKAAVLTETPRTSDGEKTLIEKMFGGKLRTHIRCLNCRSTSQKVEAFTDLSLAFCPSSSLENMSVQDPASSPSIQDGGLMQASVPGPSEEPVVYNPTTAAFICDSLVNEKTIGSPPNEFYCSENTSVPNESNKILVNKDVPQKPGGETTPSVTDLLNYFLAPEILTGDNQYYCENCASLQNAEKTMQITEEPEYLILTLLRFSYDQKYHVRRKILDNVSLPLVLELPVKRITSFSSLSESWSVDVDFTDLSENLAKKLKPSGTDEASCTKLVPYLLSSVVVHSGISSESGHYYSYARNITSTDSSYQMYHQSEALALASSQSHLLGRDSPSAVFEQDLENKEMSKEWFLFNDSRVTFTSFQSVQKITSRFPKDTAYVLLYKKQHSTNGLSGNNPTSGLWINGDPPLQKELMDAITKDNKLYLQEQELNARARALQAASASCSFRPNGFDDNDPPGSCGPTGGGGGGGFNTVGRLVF
Summary of the method: as §1

USP39 = target: T3, USP39 (UniProt Q53GS9)
T3 sequence (whole entry): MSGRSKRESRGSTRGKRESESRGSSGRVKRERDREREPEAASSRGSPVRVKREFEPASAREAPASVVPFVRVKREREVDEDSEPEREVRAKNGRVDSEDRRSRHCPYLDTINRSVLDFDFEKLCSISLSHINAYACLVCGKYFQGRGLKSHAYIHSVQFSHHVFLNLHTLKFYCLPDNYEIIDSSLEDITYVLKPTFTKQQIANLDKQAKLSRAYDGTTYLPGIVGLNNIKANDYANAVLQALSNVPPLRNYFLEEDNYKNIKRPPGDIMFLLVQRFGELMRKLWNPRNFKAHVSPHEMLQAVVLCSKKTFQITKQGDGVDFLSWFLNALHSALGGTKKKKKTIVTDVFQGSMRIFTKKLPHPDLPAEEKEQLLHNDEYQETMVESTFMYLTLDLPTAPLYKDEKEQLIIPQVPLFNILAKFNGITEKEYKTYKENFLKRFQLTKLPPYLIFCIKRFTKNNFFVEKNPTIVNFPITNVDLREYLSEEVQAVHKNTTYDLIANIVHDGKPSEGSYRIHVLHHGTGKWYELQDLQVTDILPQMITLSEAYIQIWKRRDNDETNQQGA
Summary of the method: as §1

USP4 = target: T4, USP4 (UniProt Q13107)
T4 sequence (whole entry): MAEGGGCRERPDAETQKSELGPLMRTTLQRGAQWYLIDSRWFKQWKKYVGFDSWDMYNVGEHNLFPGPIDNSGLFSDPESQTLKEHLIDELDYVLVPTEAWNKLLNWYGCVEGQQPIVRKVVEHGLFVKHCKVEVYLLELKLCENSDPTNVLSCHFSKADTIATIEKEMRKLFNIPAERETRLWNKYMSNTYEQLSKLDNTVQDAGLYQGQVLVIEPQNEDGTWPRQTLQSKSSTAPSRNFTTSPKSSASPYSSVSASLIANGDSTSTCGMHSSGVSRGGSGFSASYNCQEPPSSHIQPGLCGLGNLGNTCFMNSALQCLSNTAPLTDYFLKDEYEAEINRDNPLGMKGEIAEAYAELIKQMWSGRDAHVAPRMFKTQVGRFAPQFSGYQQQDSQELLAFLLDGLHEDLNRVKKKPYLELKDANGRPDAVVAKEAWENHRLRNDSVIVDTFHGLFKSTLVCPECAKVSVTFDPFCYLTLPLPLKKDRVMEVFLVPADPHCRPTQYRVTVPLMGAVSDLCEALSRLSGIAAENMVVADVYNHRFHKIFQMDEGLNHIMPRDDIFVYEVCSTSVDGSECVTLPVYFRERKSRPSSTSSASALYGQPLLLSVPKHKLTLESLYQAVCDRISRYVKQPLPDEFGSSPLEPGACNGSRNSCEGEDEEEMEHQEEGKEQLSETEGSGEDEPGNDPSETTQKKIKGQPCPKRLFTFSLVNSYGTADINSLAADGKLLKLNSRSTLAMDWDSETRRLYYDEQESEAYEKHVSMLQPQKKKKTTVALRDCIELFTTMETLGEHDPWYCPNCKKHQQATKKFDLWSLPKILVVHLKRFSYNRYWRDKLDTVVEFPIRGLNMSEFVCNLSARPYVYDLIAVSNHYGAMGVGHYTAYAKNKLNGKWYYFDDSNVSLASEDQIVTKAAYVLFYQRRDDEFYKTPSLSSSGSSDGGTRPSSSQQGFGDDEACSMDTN
Summary of the method: as §1

Measured: log2 ratio of Biotin-Ahx-Ub-VS probe labelling

O=C(CCl)N1CCOC2(CCC2)CC1
inactive: USP34 -0.139 | USP36 -0.163 | USP38 -0.056 | USP39 0.138 | USP4 -0.409
